The text below walks through data of PubChem BioAssay AID1508637 (National Center for Advancing Translational Sciences (NCATS), 2021).

Records with an inconclusive call do not appear. Calls of active or inactive are those of the source. Calls come from the whole dose curve; as a rule, active = well fitted inhibition curve with a large enough effect; inconclusive = small, poorly fitted or top-dose-only effect; inactive = flat fitted curve, though single readings scatter.

A short description of this test: qHTS for characterization and localization of zebrafish homologs of the human ABCB1 multidrug transporter: empty vector transfected cells. The following applies: empty vector transfected control cells, CellTiter-Glo luminescence viability, 72 h; series mostly up to 46.1 µM. The method, boiled down:
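Empty-vector, P-gp-overexpressing MDR-19 and zebrafish abcb4- or abcb5-transfected cells were exposed to ~90 P-gp substrates at varying concentrations for 72 h at 37C. Viability was read by CellTiter-Glo luminescence; cytotoxic meant inhibitory curve class, >50% maximal response and AC50 < 10 uM.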
For `CCN(CC)Cc1ccc(C(=O)N(CCc2ccccc2OC)[C@@H]2CCNC2)cc1`, the Potency entry is “inactive”.

For the molecule `Cc1cc(Nc2cc(N3CCN(C)CC3)nc(Sc3ccc(NC(=O)C4CC4)cc3)n2)n[nH]1`, the Potency was 6620 nM (active).

For the molecule `NC(=O)Nc1cc(-c2cccc(F)c2)sc1C(=O)N[C@H]1CCCNC1`, the Potency is 590 nM (active).

As to `Cc1cc(N)c2ccccc2[n+]1CCCCCCCCCC[n+]1c(C)cc(N)c2ccccc21`, the Potency was 5900 nM (active).

`Cc1cc(Nc2cc(NC(=O)c3c(Cl)cccc3Cl)ccn2)nc(N)n1`: the Potency is 4180 nM (active).

For `CC[n+]1c(-c2ccccc2)c2cc(N)ccc2c2ccc(N)cc21`, the Potency is 332 nM (active).

Consider `Cc1nc(Nc2n[nH]c3c2CN(C(=O)N[C@H](CN(C)C)c2ccccc2)C3(C)C)c2sccc2n1`, for which the Potency is 41.8 nM (active).

Take `COc1cc(C(=O)NC2CCN(C)CC2)ccc1Nc1ncc2c(n1)N(C1CCCC1)CC(F)(F)C(=O)N2C`: the Potency is 41.8 nM (active).

Consider `Cc1ccc(C(=O)N(CCCN)C(c2nc3cc(Cl)ccc3c(=O)n2Cc2ccccc2)C(C)C)cc1` (configuration not stated), for which the Potency was 1180 nM (active).

Consider `CC[C@@]1([C@@H]2O[C@@H]([C@H]3O[C@@](O)(CO)[C@H](C)C[C@@H]3C)C[C@@H]2C)CC[C@H]([C@]2(C)CC[C@]3(C[C@H](O)[C@@H](C)[C@@H]([C@@H](C)[C@@H](OC)[C@H](C)C(=O)O)O3)O2)O1`, for which the Potency was 148 nM (active).

`NC(=O)Nc1cc(-c2ccc(CN3CCOCC3)c(F)c2)sc1C(=O)N[C@H]1CCCNC1`: the Potency is 469 nM (active).

As to `C[C@@H](Oc1cc(-n2cnc3ccc(CN4CCN(C)CC4)cc32)sc1C(N)=O)c1ccccc1C(F)(F)F`, the Potency is 37.2 nM (active).

Consider `CC1(C)CC[C@]2(C(=O)OC3OC(CO)C(O)C(O)C3O)CC[C@]3(C)C(=CCC4[C@@]5(C)CC[C@H](OC6OC(C(=O)O)C(O)C(O)C6O)C(CO)(CO)C5CC[C@]43C)[C@@H]2C1` (some centres not stated), for which the Potency is 2230 nM (active).

For `CO[C@H]1/C=C/C=C/C=C/C[C@H](OC(=O)[C@@H](C)NC(=O)C2CCCCC2)[C@H](C)[C@@H](O)/C(C)=C/CCc2cc(O)cc(c2)NC(=O)C1`, the Potency is 277 nM (active).

Take `C[C@@H]1O[C@@H](O[C@H]2[C@@H](OC(=O)[C@]34CCC(C)(C)CC3C3=CCC5[C@@]6(C)C[C@H](O)[C@H](O[C@@H]7O[C@H](CO)[C@@H](O)[C@H](O)[C@H]7O[C@@H]7OC[C@@H](O)[C@H](O)[C@H]7O)[C@@](C)(C(=O)O)C6CC[C@@]5(C)[C@]3(C)CC4)OC[C@H](O)[C@@H]2O)[C@H](O)[C@H](O)[C@H]1O[C@@H]1OC[C@@H](O)[C@H](O)[C@H]1O` (some centres not stated): the Potency was 1980 nM (active).

With `CC(=O)O[C@@H]1C[C@H](O)[C@@]23CO[C@@H](O)C1(C)[C@@H]2C[C@@H](O)[C@]1(C)[C@@H]3C(=O)[C@H](OC(C)=O)[C@@]2(C)[C@H](c3ccoc3)C[C@H]3O[C@]321`, the Potency was 93.5 nM (active).

On to `CCn1nnc2c(N3CCOCC3)nc(-c3ccc(NC(=O)Nc4ccc(C(=O)N5CCN(C)CC5)cc4)cc3)nc21`, for which the Potency is 332 nM (active).
